Structures are written as SMILES. Inconclusive results are not listed. Active and inactive are the calls of the source. Calls follow the shape of the dose curve; as a rule, active = well fitted activation curve with a large enough effect; inconclusive = small, poorly fitted or top-dose-only effect, or another doubt; inactive = no such curve, though single readings can be large or run the other way.
Potency is read from the fitted curve at half-maximal effect.

The target of the assay is Rap guanine nucleotide exchange factor 3 (Homo sapiens) (UniProt O95398). Briefly: Counterscreen qHTS for agonist of cAMP-regulated guanine nucleotide exchange factor 3 (EPAC1) (AID 1645889). Also: nearly all actives have a fitted effect of over 40% in size. As to activation: % of control where 0% means no effect. As to conditions: EPAC1 Rap1B-BODIPY-GDP exchange, fluorescence; series mostly up to 154 µM; activation: at the top concentration. An outline of the steps:
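Rap1B-BODIPY-GDP 250 nM + GDP 50 uM; cpds 7-pt, final 9.74 nM–152 uM (activator mode) or from 7.32 nM upwards (inhibitor mode); RT; FI 480/540 nm at 5 and 30 min, then ± cAMP, reread.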
Background: A counterscreen serves to expose hits that act by an unwanted route or on another target.
In the case of `C=CCN1C(=O)/C(=C/C=C2/N(CC)c3ccc(S(=O)(=O)N(C)C)cc3N2CC)SC1=S`, the activation is 14.5% [at 30.8 µM] (inactive). On the same count and under the same terms, as for `CCN(CC)CC#CCOC(c1ccccc1)c1ccccc1`, the figure is 6.34% (inactive). Regarding `CCn1nc(C)c(C(=O)Nc2cc(Oc3ccc(Cl)cc3)cc([N+](=O)[O-])c2)c1C`, the “activation” value is 22.6% (inactive). Still for that read-out and setting: as for `CCCc1nn2c(=O)cc(COC(=O)c3ccc(NC(=O)COc4ccccc4F)cc3)nc2s1`, the figure is 15.7% (inactive); as for `CC(=O)C1=CCC(c2cccc(Cl)c2)N(S(=O)(=O)c2ccc(C)cc2)C1` (stereo unspecified), 21.7% (inactive); as for `O=S(=O)(c1ccc(Br)c2ccccc12)N1CCCC1`, 14.3% (inactive).

`COC(=O)c1cc2sccc2n1Cc1ccccc1`: the Potency is 44.7 µM (active).

Consider `CCN(CC)CCOC(=O)c1ccc(NC(=O)c2nn(-c3ccc(C)cc3)c(=O)c3c2c2ccccc2n3C)cc1`, for which the “activation” value was 17.6% (inactive). With `COC(=O)c1c(NC(=O)c2ccc(S(=O)(=O)N3CCCCC3C)cc2)sc2c1CCN(C(C)C)C2` (stereo unspecified), the Potency is 79.4 µM (active).

For the compound `Cc1cc(C)c(S(=O)(=O)N(C)c2ccccc2)c(C)c1`, the “activation” value is 35.6% (inactive). Same read-out and setting: as for `COc1ccc(C(=O)Nc2ccc(NC(=O)c3cccs3)cc2)cc1OC`, the figure is 1.09% (inactive).

The values are drawn from PubChem BioAssay (NCATS).
